Experimental data: PubChem BioAssay (Tox21)
Inconclusive results are not listed. Calls of active or inactive are those of the source. Unless noted, calls come from the whole dose curve; as a rule, active = well fitted curve in the direction sought with a large enough effect in the repeat runs; inconclusive = weak or mixed curves; inactive = no such curve, though single readings can be large; an effect the other way counts as inactive or inconclusive.

What was measured:
[1] = qHTS assay to identify small molecule agonists of the androgen receptor (AR) signaling pathway in the presence of an antagonist - cell viability counter screen (AID 1259379); note: nearly all actives have a fitted effect of over 25% in size; note: potency is the fitted concentration of half-maximal effect;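 for activity change, negative = cytotoxicity: MDA-kb2 human breast cancer cells carrying an MMTV luciferase reporter; series mostly up to about 92 µM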
Procedure, shortened: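 Cytotoxicity counter-screen run in the same wells as the nilutamide-challenged (3.0 µM final) AR agonist assay in MDA-kb2 cells. Compounds tested at 15 concentrations for 16 h, 37 °C without CO2; CellTiter-Fluor fluorescence read.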

[2] = qHTS assay to identify small molecule agonists of the estrogen receptor beta (ER-beta) signaling pathway - cell viability counter screen (AID 1259380); note: nearly all actives have a fitted effect of over 30% in size
Procedure, shortened: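 Cell viability counter screen: CellTiter-Glo luminescence (30 min, room temperature) measured in the same wells as the beta-lactamase readout, after 16 hr compound exposure at 37C of ER-beta-bla HEK293T cells in 2% charcoal-stripped FBS medium.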

[3] = qHTS assay to identify small molecule antagonists of the estrogen receptor beta (ER-beta) signaling pathway - cell viability counter screen (AID 1259382);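 note: HEK293T cells carrying ER-beta-UAS-bla reporter stimulated with estradiol; series mostly up to about 92 µM; nearly all actives have a fitted effect of over 55% in size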
Procedure, shortened: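 Cytotoxicity was measured in the same wells by CellTiter-Glo luminescence after 30 min at room temperature. Cells were ER-beta-bla HEK293T in charcoal-stripped serum, given compound together with 1 nM E2 and incubated 16 h at 37C.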

[4] = qHTS assay to identify small molecule agonists of the estrogen receptor alpha (ER-alpha) signaling pathway in the presence of an antagonist - cell viability counter screen (AID 1259386); note: nearly all actives have a fitted effect of over 30% in size; note: potency is the fitted concentration of half-maximal effect; for activity change, negative = cytotoxicity: series mostly up to about 92 µM
Procedure, shortened: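 Compounds tested at 15 concentrations for 22 h at 37C alongside 10.0nM (final) ICI-182,780 antagonist, in VM7Luc4E2 cells grown in phenol red-free, charcoal-stripped medium. Viability read by CellTiter-Fluor fluorescence after 1 h reagent incubation.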

[5] = biological target: Progesterone receptor (Homo sapiens) (UniProt P06401); experiment: qHTS assay to identify small molecule agonists of the progesterone receptor (PR) signaling pathway (AID 1346784; calls by dose curve; note: nearly all actives have a fitted effect of over 30% in size)
Progesterone receptor (Homo sapiens), sequence (P06401 whole entry, looked up): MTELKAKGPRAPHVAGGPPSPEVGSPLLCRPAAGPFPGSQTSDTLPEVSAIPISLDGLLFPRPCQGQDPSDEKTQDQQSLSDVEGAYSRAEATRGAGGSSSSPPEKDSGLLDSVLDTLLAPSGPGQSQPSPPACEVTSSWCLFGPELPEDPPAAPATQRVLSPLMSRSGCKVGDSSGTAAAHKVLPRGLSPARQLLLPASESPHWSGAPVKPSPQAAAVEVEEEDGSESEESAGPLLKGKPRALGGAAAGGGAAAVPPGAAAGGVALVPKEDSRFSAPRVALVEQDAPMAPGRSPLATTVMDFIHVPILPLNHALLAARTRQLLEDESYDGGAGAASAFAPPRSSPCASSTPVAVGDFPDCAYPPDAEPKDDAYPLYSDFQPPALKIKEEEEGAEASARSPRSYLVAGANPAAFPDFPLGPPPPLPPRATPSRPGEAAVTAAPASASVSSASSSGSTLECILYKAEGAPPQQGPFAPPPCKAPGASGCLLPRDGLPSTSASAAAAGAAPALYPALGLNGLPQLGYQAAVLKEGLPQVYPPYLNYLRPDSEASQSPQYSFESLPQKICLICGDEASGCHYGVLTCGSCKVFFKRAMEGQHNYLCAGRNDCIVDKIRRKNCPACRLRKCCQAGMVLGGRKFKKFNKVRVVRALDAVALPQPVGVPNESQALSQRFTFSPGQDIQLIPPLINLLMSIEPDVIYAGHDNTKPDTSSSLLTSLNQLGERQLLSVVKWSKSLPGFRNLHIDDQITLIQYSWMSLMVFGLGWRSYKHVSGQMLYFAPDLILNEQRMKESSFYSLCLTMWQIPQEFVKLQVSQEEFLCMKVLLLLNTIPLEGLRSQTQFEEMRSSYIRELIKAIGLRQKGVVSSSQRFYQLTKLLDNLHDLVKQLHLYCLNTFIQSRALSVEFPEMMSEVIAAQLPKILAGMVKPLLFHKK
Procedure, shortened: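 PR-UAS-bla HEK 293T cells (beta-lactamase reporter under UAS) in 2% charcoal-stripped FBS, dosed with 23 nL compound after 6 hr, incubated 16hr at 37C. LiveBLAzer B/G FRET substrate added, fluorescence read after 2 hours.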

[6] = biological target: Progesterone receptor (Homo sapiens) (UniProt P06401); experiment: qHTS assay to identify small molecule antagonists of the progesterone receptor (PR) signaling pathway (AID 1346795; active = well fitted inhibition curve with a large enough effect in the signal ratio in the repeat runs, not every such curve was filed as active; the % refers to the signal ratio)
Procedure, shortened: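 PR-UAS-bla HEK293T cells with beta-lactamase reporter under UAS control, in 2% charcoal-stripped FBS, treated with compounds plus 1 nM promegestone (R5020, final) for 16 hr at 37C. Read-out: FRET beta-lactamase substrate fluorescence after 2 hr at room temperature.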

[7] = qHTS assay to identify small molecule antagonists of the progesterone receptor (PR) signaling pathway - cell viability counter screen (AID 1346798); note: nearly all actives have a fitted effect of over 50% in size; note: potency is the fitted concentration of half-maximal effect; for activity change, negative = cytotoxicity: series mostly up to about 92 µM
Procedure, shortened: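 PR-UAS-bla HEK293T cells, 3,000/well in 2% charcoal-stripped FBS medium, dosed with compounds plus R5020 agonist and incubated 16 h at 37C. Viability then measured in the same wells by CellTiter-Glo luminescence after 30 min at RT.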

[8] = qHTS assay to identify small molecule antagonists of the TGF-beta/Smad signaling pathway - cell viability counter screen (AID 1346824); note: nearly all actives have a fitted effect of over 50% in size
Procedure, shortened: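 SBE-bla HEK 293T cells, incubated overnight, then compound plus 0.25 ng/mL TGF-beta1 (stock added) for 5 hr at 37 C. Viability was read in the same wells by CellTiter-Glo luminescence after 30 min at room temperature.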

[9] = qHTS assay to identify small molecule agonists of the TGF-beta/Smad signaling pathway - cell viability counter screen (AID 1346829); note: top concentration of the series differs between compounds; nearly all actives have a fitted effect of over 45% in size
Procedure, shortened: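 CellTiter-Glo luminescence readout; SBE-bla HEK 293T cells, overnight plating, compound 5 hr at 37 C/5% CO2, then bla substrate 2 hr RT, then CellTiter-Glo 30 min RT.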

[10] = qHTS assay to identify small molecule agonists of the TGF-beta/Smad signaling pathway (AID 1346859; active = well fitted activation curve with a large enough effect in the signal ratio in the repeat runs, not every such curve was filed as active; the % refers to the signal ratio; note: series mostly up to about 77 µM)
Procedure, shortened: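 SBE-bla HEK293T cells plated overnight, then compound exposure for 5 h at 37 C. Beta-lactamase reporter read with LiveBLAzer B/G FRET substrate after 2 h at room temperature, fluorescence at 405 nm excitation, 460/530 nm emission.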

[11] = Human pregnane X receptor (PXR) small molecule agonists, qHTS cell viability counter screen (AID 1346977); note: nearly all actives have a fitted effect of over 50% in size
Procedure, shortened: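 PXR-Luc HepG2 cells (2,000/well, 5% charcoal-stripped FBS) preincubated 5 hr, then exposed to compounds 24 hr at 37 C. Viability read in the same wells by CellTiter-Fluor fluorescence, reagent added at 23 hr, 1 hr incubation.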

[12] = qHTS assay to identify small molecule agonists of the progesterone receptor (PR) signaling pathway - cell viability counter screen (AID 1346799; calls by dose curve; note: nearly all actives have a fitted effect of over 45% in size; note: potency is the fitted concentration of half-maximal effect)
Procedure, shortened: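 Counter screen in the PR-UAS-bla HEK293T wells (2% charcoal-stripped FBS, 16 h compound exposure at 37 C) after the bla read. CellTiter-Glo added, 30 min at room temperature, luminescence read as cell viability.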

[13] = biological target: Thyrotropin-releasing hormone receptor (Homo sapiens) (UniProt P34981); experiment: qHTS assay to identify small molecule antagonists of the thyrotropin-releasing hormone receptor (TRHR) signaling pathway (AID 1346877; active = well fitted inhibition curve with a large enough effect in the repeat runs, not every such curve was filed as active; note: series mostly up to about 51 µM)
Thyrotropin-releasing hormone receptor (Homo sapiens), sequence (P34981 whole entry, looked up): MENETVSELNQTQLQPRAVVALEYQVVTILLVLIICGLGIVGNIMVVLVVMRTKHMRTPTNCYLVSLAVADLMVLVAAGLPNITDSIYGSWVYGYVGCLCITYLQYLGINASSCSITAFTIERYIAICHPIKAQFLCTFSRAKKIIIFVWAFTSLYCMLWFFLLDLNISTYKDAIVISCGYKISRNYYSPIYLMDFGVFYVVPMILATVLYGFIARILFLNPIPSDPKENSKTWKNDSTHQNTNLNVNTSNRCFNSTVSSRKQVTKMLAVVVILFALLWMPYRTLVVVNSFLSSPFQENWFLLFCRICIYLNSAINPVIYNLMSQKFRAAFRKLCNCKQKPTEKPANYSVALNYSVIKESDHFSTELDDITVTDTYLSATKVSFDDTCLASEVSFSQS
Procedure, shortened: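 Antagonist mode: after a 5 min room-temperature compound exposure, cells were stimulated with 1 nM (final) TRH. Dye-loaded TRHR-HEK293 cells were used, and calcium-dependent fluorescence was followed for 3 min, with 15-point titrations run in triplicate.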

[14] = biological target: Thyrotropin-releasing hormone receptor (Homo sapiens) (UniProt P34981); experiment: qHTS assay to identify small molecule agonists of the thyrotropin-releasing hormone receptor (TRHR) signaling pathway (AID 1346891; calls by dose curve; note: series mostly up to about 58 µM)
Procedure, shortened: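 HEK293 cells expressing TRHR plated 18 h at 37 C/5% CO2, calcium dye-loaded 2 h at 37 C, then compound added (agonist mode); kinetic calcium fluorescence read 3 min at 1 s intervals; 15 concentrations in triplicate.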

[15] = qHTS assay to identify small molecule agonists or antagonists of the thyroid stimulating hormone receptor (TSHR) signaling pathway - wild type cell line counter screen (AID 1259384; calls by dose curve)
Procedure, shortened: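 Wild-type Hek293 cells, 800/well, 18 h at 37C, then compound with Ro20-1724 for 30 min RT. cAMP by HTRF (cAMP-d2/anti-cAMP cryptate), 1 h RT, fluorescence read. 15 concentrations, triplicates.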

[16] = biological target: Estrogen receptor (Homo sapiens) (UniProt P03372); experiment: qHTS assay to identify small molecule agonists of the estrogen receptor alpha (ER-alpha) signaling pathway in the presence of an antagonist (AID 1259383; calls by dose curve; note: top concentration of the series differs between compounds; nearly all actives have a fitted effect of over 15% in size)
Estrogen receptor (Homo sapiens), sequence (P03372 whole entry, looked up): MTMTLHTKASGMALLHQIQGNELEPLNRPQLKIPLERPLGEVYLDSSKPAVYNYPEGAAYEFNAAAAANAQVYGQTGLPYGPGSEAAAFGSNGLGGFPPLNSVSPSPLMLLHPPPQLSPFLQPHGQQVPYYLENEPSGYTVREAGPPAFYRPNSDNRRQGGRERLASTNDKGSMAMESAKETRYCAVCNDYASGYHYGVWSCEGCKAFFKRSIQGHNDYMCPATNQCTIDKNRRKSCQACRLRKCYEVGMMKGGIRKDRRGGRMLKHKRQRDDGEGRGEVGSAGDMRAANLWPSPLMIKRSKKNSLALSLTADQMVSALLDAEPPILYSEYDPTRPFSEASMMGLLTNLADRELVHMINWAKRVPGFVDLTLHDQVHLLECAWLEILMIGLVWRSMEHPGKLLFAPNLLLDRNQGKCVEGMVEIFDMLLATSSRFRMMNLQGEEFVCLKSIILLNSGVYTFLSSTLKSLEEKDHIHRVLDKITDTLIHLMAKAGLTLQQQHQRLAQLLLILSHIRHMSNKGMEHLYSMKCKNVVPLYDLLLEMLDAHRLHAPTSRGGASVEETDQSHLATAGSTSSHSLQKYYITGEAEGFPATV
Procedure, shortened: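 Agonist-mode confirmation run in the presence of 10.0nM (final) ICI-182,780 antagonist. The reporter was ERE-driven luciferase in VM7Luc4E2 cells, grown in charcoal-stripped serum. Cells were exposed to 15-concentration compound series for 22hr, then ONE-Glo luminescence was read.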

[17] = biological target: Thyrotropin receptor (Homo sapiens) (UniProt P16473); experiment: qHTS assay to identify small molecule antagonists of the thyroid stimulating hormone receptor (TSHR) signaling pathway (AID 1259385; calls by dose curve; note: nearly all actives have a fitted effect of over 20% in size)
Thyrotropin receptor (Homo sapiens), sequence (P16473 whole entry, looked up): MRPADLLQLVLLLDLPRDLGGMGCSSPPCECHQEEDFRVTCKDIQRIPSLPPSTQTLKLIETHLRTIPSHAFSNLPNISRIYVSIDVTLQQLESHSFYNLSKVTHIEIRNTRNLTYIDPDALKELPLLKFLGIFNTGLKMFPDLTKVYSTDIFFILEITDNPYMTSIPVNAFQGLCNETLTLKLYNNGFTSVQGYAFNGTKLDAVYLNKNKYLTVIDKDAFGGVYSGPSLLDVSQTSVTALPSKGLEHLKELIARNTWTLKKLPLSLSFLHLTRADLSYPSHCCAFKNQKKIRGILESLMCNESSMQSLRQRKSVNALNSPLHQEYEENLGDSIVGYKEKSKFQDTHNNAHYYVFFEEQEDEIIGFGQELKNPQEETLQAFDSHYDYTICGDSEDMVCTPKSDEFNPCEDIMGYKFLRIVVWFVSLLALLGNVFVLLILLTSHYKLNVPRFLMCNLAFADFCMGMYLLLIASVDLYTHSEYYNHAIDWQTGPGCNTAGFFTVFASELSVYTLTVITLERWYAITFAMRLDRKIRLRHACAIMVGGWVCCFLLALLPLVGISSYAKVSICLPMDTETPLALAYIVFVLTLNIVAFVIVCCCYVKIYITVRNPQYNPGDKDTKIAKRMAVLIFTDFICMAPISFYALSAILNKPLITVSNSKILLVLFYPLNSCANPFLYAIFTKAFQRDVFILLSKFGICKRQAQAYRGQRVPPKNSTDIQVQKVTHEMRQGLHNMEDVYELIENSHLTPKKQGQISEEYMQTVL
Procedure, shortened: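 TSHR-HEK293 cells (800/well) plated 18 h, then compounds with Ro20-1724 and TSH at 1.5 ng/mL final, 30 min at room temperature. cAMP quantified by HTRF (cAMP-d2/anti-cAMP-cryptate, 1 h); 15 concentrations in triplicate.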
% is set by controls: 0 for no effect and ±100 for the full control effect.

CCCn1cc[n+](C)c1C
inactive: Potency [1] | Potency [2] | outcome [3] | Potency [4] | Potency [5] | Potency [6] | Potency [7] | outcome [8] | outcome [9] | outcome [10] | Potency [11]

CCN[C@@H]1C[C@H](N)[C@@H](OC2OC(CN)=CCC2N)[C@H](O)[C@H]1O[C@H]1OC[C@](C)(O)[C@H](NC)[C@H]1O (stereo partly specified)
inactive: activity change, negative = cytotoxicity [1] 0.828% [at 0.35 µM] | activity change, negative = cytotoxicity [2] 6.54% [at 0.349 µM] | activity change, negative = cytotoxicity [4] 7.38% [at 0.349 µM] | activation [5] 0.0091% [at 0.349 µM] | activity change, negative = inhibition [6] 9.29% [at 0.348 µM] | activity change, negative = cytotoxicity [7] 4.73% [at 0.348 µM] | activity change, negative = cytotoxicity [12] -2.08% [at 0.349 µM] | viability change, negative = cytotoxic [8] 6.56% [at 0.29 µM] | activity change, negative = cytotoxicity [9] -2.15% [at 0.29 µM] | activation [10] -2.06% [at 0.29 µM] | activity, negative = inhibition [13] 0.737% [at 0.194 µM] | activation [14] -0.947% [at 0.218 µM] | activity change, negative = cytotoxicity [11] 1.73% [at 0.349 µM]

COc1cc(C)nc(-n2nc(C)cc2OC)n1
inactive: Potency [1] | Potency [2] | outcome [3] | outcome [15] | Potency [4] | outcome [8] | outcome [9] | outcome [10]
active: Potency [7] 11.9 µM | Potency [12] 8.41 µM

CC1=NS(=O)(=O)c2cc(Cl)ccc2N1
inactive: Potency [1] | Potency [2] | outcome [16] | outcome [15] | outcome [17] | Potency [4] | Potency [5] | Potency [6] | Potency [7] | Potency [12] | outcome [8] | outcome [9] | outcome [10] | Potency [11]

COc1cc2c(cc1OC)-c1cc3ccc(OC)c(OC)c3c[n+]1CC2
active: Potency [1] 49 µM | Potency [4] 61.7 µM
inactive: Potency [2] | outcome [3] | Potency [6] | Potency [12] | outcome [8] | outcome [9] | outcome [13] | Potency [14]

O=C(O)CNC(=O)c1ccc(CO)o1
inactive: Potency [1] | Potency [2] | outcome [3] | outcome [16] | Potency [4] | Potency [6] | Potency [7] | Potency [12] | outcome [9] | outcome [10] | outcome [13] | Potency [14] | Potency [11]
